# Laboratory results as given in PubChem BioAssay (NCI).
# Several values for one entry are separate records, joined by “and”; a condition that tells them apart may be missing. Equal values may be shown once. Compounds without any hit were thinned out: in the full panel of roughly 83,000, 20% have a hit.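 Each cell line was grown in a 96-well plate and treated with one concentration of compound for 48 hours. Values below 10 were considered active.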 Values without a mark were called inactive. Activity calls are given as the source filed them.
# Test system: MDA-MB-468 breast
# Experiment: NCI-60 one-dose screen, 48 h (100 = growth as untreated, 0 = no growth, -100 = all killed)
# Details: 10 µM unless noted
row,SMILES,growth
1,CC(C)CCC(=O)O[C@H]1CC[C@H]2[C@@H]3CCC4=CC(=O)CC[C@]4(C)[C@H]3CC[C@]12C,102%
2,CC[CH2][Sn]([Cl])([Cl])[CH2]CC,22.4%
3,CC(C)[C@]12O[C@H]1[C@@H]1O[C@]13[C@]1(O[C@H]1C[C@H]1C4=C(CC[C@@]13C)C(=O)OC4)[C@@H]2OC(=O)OC(C)(C)C,-48.4% (active)
4,FC(F)=C(F)c1ccccc1,105%
5,CCOP(=O)(OCC)C(O)c1ccccc1Cl (stereo not given),103%
6,Cc1c(NS(=O)(=O)c2ccccc2)ccc([N+](=O)[O-])c1Cl,34.5%
7,COc1cc(C2(C#N)CCN(C)CC2)cc(OC)c1OC,108%
8,COC(=O)[C@@H](C)C[C@H](Cc1ccccc1)NC(=O)c1csc([C@@H](C[C@H](C(C)C)N(C)C(=O)[C@@H](NC(=O)C23CC(NC(C)=O)(C2)C3)C2CC2)OC(C)=O)n1,3.05% (active)
9,O=[N+]([O-])c1c(Br)sc(Br)c1[N+](=O)[O-],1.55% (active)
10,CCN1C(=O)CC(=O)N(CC)C1=S,93.1%
11,COC(=O)[C@@H](C)C[C@H](Cc1ccccc1)NC(=O)c1csc([C@@H](C[C@H](C(C)C)N(C)C(=O)C2(NC(=O)[C@H]3CCCCN3C)CCC2)OC(C)=O)n1,7.04% (active)
12,C=C=[CH][Sn]([c]1ccccc1)([c]1ccccc1)[c]1ccccc1,-66.5% (active)
13,C=CC12CCN(CC1)C(C(O)c1ccnc3ccc(OC)cc13)C2 (stereo not given),11.6%
14,Cc1c2ccncc2c(C)c2c1[nH]c1ccccc12,-54.9% (active)
15,O=C(CC1(O)C(=O)N(Cc2ccccc2)c2ccc(Br)cc21)c1ccc(C(=O)NCC2CCC3(CC2)OOC2(CCCCC2)OO3)cc1 (stereo not given),27.9%
16,O=C(/C=C/c1ccccc1)N[C@@H](CO)Cc1cnc[nH]1,102%
17,COC(=O)[C@@H](C)C[C@H](Cc1ccccc1)NC(=O)c1csc([C@@H](C[C@H](C(C)C)N(C)C(=O)[C@H](C)NC(=O)[C@H]2CCCN2C)OC(C)=O)n1,25.8%
18,NC(=O)Oc1cc(OC(N)=O)cc(N(CCCl)CCCl)c1,29.9%
19,COc1ccc(C(=O)c2sc3nc4c(cc3c2N)N2CCC4CC2)cc1OC,72.2%
20,CCOC(=O)C(NC(=O)C(Cc1ccc(N(CCCl)CCCl)cc1)NC(C)=O)C(C)C (stereo not given),92.3%

row,SMILES,growth
1,CCCCCCC(=O)NC1=C(N2CC2)C(=O)C(NC(=O)CCCCCC)=C(N2CC2)C1=O,23.2%
2,COc1ccc2c(c1)c(-c1nc(-c3cn(C)c4ncccc34)cs1)cn2CCN1CCOCC1,45.8%
3,CCN(CC)CCOC(=O)C(OC(C)C)(c1ccccc1)c1ccccc1,95.1%
4,O=P(Oc1ccc(Cl)cc1)(N1CC1)N1CC1,54.1%
5,CC1(C)CN=C(NN=C(/C=C/c2ccc(C(F)(F)F)cc2)/C=C/c2ccc(C(F)(F)F)cc2)NC1,-84% (active)
6,COc1ccc(/C=C\c2cc(OC)c(OC)c(OC)c2)cc1OCC(=O)Nc1nc2ccc(F)cc2s1,37.3%
7,CC1(C)N=C(N)N=C(N)N1c1ccc(CCC(=O)Nc2cccc(S(=O)(=O)F)c2)cc1,28%
8,N#C[Se]CCCNS(=O)(=O)C1CC2C=CC1C2 (stereo not given),-30% (active)
9,C[CH2][Sn]([Cl])([Cl])[CH2]C.Oc1ccccc1C=NCCN=Cc1ccccc1O,103%
10,C=NCC#N,105% and 108%
11,O=C(CC1(O)C(=O)Nc2ccc(F)cc21)c1ccc(C(=O)NCC2CCC3(CC2)OOC2(CCCCC2)OO3)cc1 (stereo not given),47.6%
12,C=COC(=O)CCN1CC1,108%
13,ClCCN(CCCl)c1nc(Cl)c(C2CC(c3ccccc3)=NN2c2cc(Cl)cc(Cl)c2)s1 (stereo not given),111%
14,CCNc1nc(Cl)nc(NCC)n1,106%
15,COc1cc(NC(C)CCCNC2CN3CCC2CC3)c2ncccc2c1 (stereo not given),-1.39% (active)
16,CO[C@H]1CC[C@@]2(C)C(=CC[C@@H]3[C@@H]2CC[C@]2(C)C(=O)C(=O)C[C@@H]32)C1,102%
17,CC1(C)CN1P(=O)(N1CC1(C)C)N1CC1(C)C (stereo not given),106%
18,COc1ccc(/C=C\c2cc(OC)c(OC)c(OC)c2)cc1OCC(=O)Nc1nc2ccc(OC(F)(F)F)cc2s1,-22.1% (active)
19,CN1C(=O)NC(=O)C(N=Nc2ccc(Cl)cc2)C1=O (stereo not given),90.4%
20,C[C@]12CC[C@@H]3C4=C(CC[C@H]3[C@@H]1CC[C@@H]2O)CC(=O)CC4,101%
